Screen size: about 5,500 compounds; about 2,000 (36%) were called active. Not shown: some 18% with an inconclusive outcome. Rule as the data show it: active = normalized growth mostly below about 0.91 (no sharp cut-off); inconclusive = no clear call, values can overlap the other calls; inactive = mostly above about 0.92. The list shows a part of the results.
Experiment: chemical genetic growth profiling, strain panel (AID 1159580);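 also: tested at 20 µM; growth read once vehicle control cultures reached saturation at 30 °C; 1 = growth at the plate median or of vehicle wells; lower values mean less growth of the strain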
Details: S. cerevisiae deletion strains, growth OD

Measured: normalized growth

O=c1c2ccccc2nc2n1CCc1c-2[nH]c2ccccc12
inactive: locus YAL013W, strain DEP1, active compounds read low 1.02 | locus YAL040C, strain CLN3, active compounds read low 0.981 | locus YCL061C, strain MRC1 (second series), active compounds read low 1.01 | locus YDR150W, strain NUM1, active compounds read low 1.01 | locus YDR363W, strain ESC2, active compounds read low 1.02 | locus YER002W, strain NOP16, active compounds read low 0.996 | locus YGR078C, strain PAC10, active compounds read low 1 | locus YJR075W, strain HOC1, active compounds read low 1.02 | locus YMR263W, strain SAP30, active compounds read low 1.01 | locus YMR307W, strain GAS1, active compounds read low 0.999 | locus YNL128W, strain TEP1, active compounds read low 0.964 | locus YNL153C, strain GIM3, active compounds read low 0.928 | locus YNL175C, strain NOP13, active compounds read low 0.945 | locus YNL197C, strain WHI3, active compounds read low 0.97 | locus YNL224C, strain SQS1, active compounds read low 0.982 | locus YNL322C, strain KRE1, active compounds read low 1.02 | locus YOR083W, strain WHI5 (second series), active compounds read low 0.906 | locus YPL055C, strain LGE1, active compounds read low 1.02 | locus YPL241C, strain CIN2, active compounds read low 1

From PubChem BioAssay AID1159580 (chemical genetic matrix, 2015)
